Reference: PubChem BioAssay (NCATS)
Inconclusive results are not listed. Active and inactive are the calls of the source. Calls come from the whole dose curve; as a rule, active = well fitted curve in the direction sought with a large enough effect; inconclusive = small, poorly fitted or top-dose-only effect, or another doubt; inactive = no such curve, though single readings can be large; an effect the other way counts as inactive or inconclusive. Where a SMILES comes first, the peptide text is derived from it. Bridges are numbered along the chain shown (N, C = ends). [ ]: non-standard residue; d: D form. The star is where a group is joined. X1 = CC[C@@H](C)[C@@H](N)C1=N[C@H](C(=O)*)CS1; d(aIle) = CC[C@H](C)[C@@H](N)C(=O)O; dOrn = NCCC[C@@H](N)C(=O)O

Tests used:
[1] = Drug repurposing screens with cells derived from glioblastoma tumor samples (AID 1345199); settings: GBM patient neurospheres viability, ATP luminescence, 48 h; note: nearly all actives have a fitted effect of over 40% in size; for activity, negative = cell killing: % is set by controls: 0 for no effect and ±100 for the full control effect
Procedure, shortened: (§1)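 Primary testing used CD133+ neurospheres from four GBM patients, seven concentrations, 48 h exposure and ATP-based viability; confirmation added three slower-growing patient lines.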

[2] = qHTS assay to identify inhibitors of the type 1 interferon - major histocompatibility complex class I in skeletal muscle: Counter screen cell viability and HiBit confirmation (AID 1347412); settings: iHSKM muscle cells + IFN-b, HiBiT or CellTiter-Glo, 24 h; note: nearly all actives have a fitted effect of over 60% in size
Procedure, shortened: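 After 24 h with human IFN-beta (4 ng/ml) and compound titrations (top 46 uM final, 1:3, 12 points), HLA-B HiBit myoblasts were lysed for either Nano-Glo HiBiT luminescence or CellTiter Glo viability on paired plates.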

astro = control astrocytes; test: Drug repurposing screens with cells derived from glioblastoma tumor samples (AID 1345199); settings: viability, ATP luminescence, 48 h; series mostly up to 45.9 µM; note: nearly all actives have a fitted effect of over 40% in size; for activity, negative = cell killing: % is set by controls: 0 for no effect and ±100 for the full control effect
Procedure, shortened: as §1

[3] = at 21.3 µM (top of the series), tumour line A
[4] = at 20 µM (top of the series), tumour line C
[5] = at 21.2 µM (top of the series), tumour line B
[6] = at 21.2 µM (top of the series), tumour line D
[7] = at 45.9 µM (top of the series), tumour line B
[8] = at 45.9 µM (top of the series), tumour line D
[9] = at 46.1 µM (top of the series), tumour line C
[10] = at 46 µM (top of the series), tumour line A
Potency is the fitted concentration of half-maximal effect.

O=C(O)Cc1cc(I)c(Oc2ccc(O)c(I)c2)c(I)c1
inactive: activity, negative = cell killing [1, 3] -9.11%

CC[C@@H](C)[C@@H](N)C1=N[C@H](C(=O)N[C@@H](CC(C)C)C(=O)N[C@@H](CCC(=O)O)C(=O)N[C@@H](C(=O)N[C@@H]2CCCCNC(=O)[C@@H](CC(N)=O)NC(=O)[C@@H](CC(=O)O)NC(=O)[C@@H](Cc3cnc[nH]3)NC(=O)[C@@H](Cc3ccccc3)NC(=O)[C@@H]([C@H](C)CC)NC(=O)[C@@H](CCCN)NC2=O)[C@@H](C)CC)CS1 (X1-LE[d(aIle)][dK][dOrn][dI][dF][dH][dD][dN]; lactam 4-C)
inactive: activity, negative = cell killing [1, 3] -20.3%

CC(C)(C)c1ccc2c(S(=O)(=O)O)c(C(C)(C)C)ccc2c1
inactive: activity, negative = cell killing ([1]; at 91.6 µM (top of the series), tumour line B) -24.2% | activity, negative = cell killing ([1]; at 91.6 µM (top of the series), tumour line D) -20.7% | activity, negative = cell killing ([1]; at 99.2 µM (top of the series), tumour line C) -7.16%

CCN(CC)CCOCCOC(=O)C(CC)(CC)c1ccccc1
active: Potency ([1]; tumour line B) 14.1 µM

CC(C)=CCC/C(C)=C/CC/C(C)=C/CC/C(C)=C/CC1=C(C)C(=O)c2ccccc2C1=O
active: Potency ([1]; tumour line C) 23.1 µM

C[C@H]1O[C@@H](O[C@H]2[C@@H](O)C[C@H](O[C@H]3[C@@H](O)C[C@H](O[C@H]4CC[C@@]5(C)[C@H](CC[C@@H]6[C@@H]5C[C@@H](O)[C@]5(C)[C@@H](C7=CC(=O)OC7)CC[C@]65O)C4)O[C@@H]3C)O[C@@H]2C)C[C@H](O)[C@@H]1O
active: Potency [2] 0.0394 µM

C[C@@H]1NC(=O)[C@@H](N)CNC(=O)[C@H](C2CCNC(N)=N2)NC(=O)/C(=C/NC(N)=O)NC(=O)[C@H](CNC(=O)C[C@@H](N)CCCN)NC1=O (stereo not given in full)
inactive: activity, negative = cell killing [1, 4] 24.6% | activity, negative = cell killing [1, 5] -11.2% | activity, negative = cell killing [1, 6] -13.8% | activity, negative = cell killing [1, 7] -12.9% | activity, negative = cell killing [1, 8] -1.47% | activity, negative = cell killing [1, 9] -18.8% | Potency (astro)

O=P(O)(O)OC[C@H]1O[C@](O)(COP(=O)(O)O)[C@@H](O)[C@@H]1O
inactive: activity, negative = cell killing [1, 7] -4.16% | activity, negative = cell killing [1, 8] -21.7% | activity, negative = cell killing [1, 10] -47.3% | activity, negative = cell killing [1, 9] -3.41% | Potency (astro)

CCN(CC)C(=S)S
inactive: activity, negative = cell killing [1, 7] -1.95% | activity, negative = cell killing [1, 8] -9.18% | activity, negative = cell killing [1, 10] -29.6% | activity, negative = cell killing [1, 9] -13.5% | Potency (astro)

NS(=O)(=O)c1cc2c(cc1Cl)NC(Cc1ccccc1)NS2(=O)=O (stereo not given)
inactive: activity, negative = cell killing [1, 7] 4.57% | activity, negative = cell killing [1, 8] 9.26% | activity, negative = cell killing [1, 10] -28.7% | activity, negative = cell killing [1, 9] 0.872% | Potency (astro)

OC[C@@H](O)C(O)[C@H](O)CO
inactive: activity, negative = cell killing [1, 7] -10.5% | activity, negative = cell killing [1, 8] -11.3% | activity, negative = cell killing [1, 10] -25% | activity, negative = cell killing [1, 9] 11.8% | Potency (astro)

CC1(C)S[C@@H]2[C@H](NC(=O)C3(N)CCCCC3)C(=O)N2[C@H]1C(=O)O
inactive: activity, negative = cell killing [1, 7] -3.31% | activity, negative = cell killing [1, 8] -4.88% | activity, negative = cell killing [1, 10] -7.56% | activity, negative = cell killing [1, 9] -20.1% | Potency (astro)

O=C1c2c(O)cccc2[C@H]([C@@H]2O[C@H](CO)[C@@H](O)[C@H](O)[C@H]2O)c2cc(CO)cc(O)c21
inactive: activity, negative = cell killing [1, 7] -6.89% | activity, negative = cell killing [1, 8] -4.21% | activity, negative = cell killing [1, 10] -19.8% | activity, negative = cell killing [1, 9] -2.48% | Potency (astro)

c1ccc2cc(C3=NCCN3)ccc2c1
active: Potency ([1]; tumour line A) 11.2 µM
inactive: activity, negative = cell killing [1, 7] -16.9% | activity, negative = cell killing [1, 8] -20.8% | activity, negative = cell killing [1, 9] -24% | Potency (astro)

NC(=O)OC[C@@H]1[C@H](NC(=O)/C(=N\OCC(=O)O)c2csc(N)n2)C(=O)N1S(=O)(=O)O
inactive: activity, negative = cell killing [1, 7] 5.57% | activity, negative = cell killing [1, 8] 5.27% | activity, negative = cell killing [1, 10] -4.61% | activity, negative = cell killing [1, 9] -1.35% | Potency (astro)

CCCCO
inactive: activity, negative = cell killing [1, 7] -10.8% | activity, negative = cell killing [1, 8] 1.03% | activity, negative = cell killing [1, 10] -9.11% | activity, negative = cell killing [1, 9] 6.27% | Potency (astro)

CCOC(=S)SSC(=S)OCC
inactive: activity, negative = cell killing [1, 7] -12.5% | activity, negative = cell killing [1, 8] -2.86% | activity, negative = cell killing [1, 10] -27.4% | activity, negative = cell killing [1, 9] -5.03% | Potency (astro)

CC(C)(O/N=C(\C(=O)N[C@@H]1C(=O)N2C(C(=O)[O-])=C(C[n+]3ccccc3)CS[C@H]12)c1csc(N)n1)C(=O)O
inactive: activity, negative = cell killing [1, 4] -8.81% | activity, negative = cell killing [1, 5] -13.9% | activity, negative = cell killing [1, 6] 1.29% | activity, negative = cell killing [1, 3] -19.8% | Potency (astro)

NCC(O)CC(=O)O (stereo not given)
inactive: activity, negative = cell killing [1, 7] -5.1% | activity, negative = cell killing [1, 8] -3.38% | activity, negative = cell killing [1, 10] -5.53% | activity, negative = cell killing [1, 9] 12.2% | Potency (astro)

CC(=O)OCC1=C(C(=O)O)N2C(=O)[C@@H](NC(=O)Cc3ccccc3)[C@H]2SC1
inactive: activity, negative = cell killing [1, 7] -6.43% | activity, negative = cell killing [1, 8] -15.2% | activity, negative = cell killing [1, 10] -28.6% | activity, negative = cell killing [1, 9] -24% | Potency (astro)

CCCc1ccc(C(=O)O)cc1
inactive: activity, negative = cell killing [1, 7] -12.5% | activity, negative = cell killing [1, 8] -19.9% | activity, negative = cell killing [1, 10] -22.4% | activity, negative = cell killing [1, 9] 3.37% | Potency (astro)

CC(C)(CO)[C@@H](O)C(=O)NCCCC(=O)O
inactive: activity, negative = cell killing [1, 7] 2.97% | activity, negative = cell killing [1, 8] -4.32% | activity, negative = cell killing [1, 10] -3.96% | activity, negative = cell killing [1, 9] -7.77% | Potency (astro)
